A short description of test [1]: NCI Yeast Anticancer Drug Screen. Data for the rad50 strain (AID 155).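 Further: 0% = growth of vehicle-only cultures of the same strain.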 The note with it: S. cerevisiae rad50 strain growth inhibition; at 50.0 µM; stronger effect = higher value. The method, boiled down: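 Cells are treated with compound, grown, and their growth is then scored against vehicle-only cultures of the same repair-deficient yeast strain.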
Test [2] is described as follows: NCI Yeast Anticancer Drug Screen. Data for the mec2-1 strain (AID 157). The note with it: S. cerevisiae mec2-1 strain, at 50.0 µM, stronger effect = higher value. An outline of the steps: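 Test agents were screened against the mec2-1 yeast strain, with defined DNA repair or cell cycle alteration. Growth was scored as inhibition against vehicle-only controls.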
Test [3] can be described thus: NCI Yeast Anticancer Drug Screen. Data for the sgs1 mgt1 strain (AID 161).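 Further: 0% = growth of cultures given vehicle only.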 Conditions: S. cerevisiae sgs1 mgt1 strain, at 50.0 µM, stronger effect = higher value. An outline of the steps: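 Genetically altered yeast, compound exposure, growth inhibition relative to vehicle.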
Test [4] is described as follows: NCI Yeast Anticancer Drug Screen. Data for the cln2 rad14 strain (AID 165).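 Further: 0% = growth equal to vehicle treated cultures.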 The note with it: S. cerevisiae cln2 rad14 strain, at 50.0 µM, stronger effect = higher value. The method, boiled down: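 Growth of compound-exposed yeast (cln2 rad14 genotype) measured and expressed as inhibition relative to vehicle.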
A short description of test [5]: NCI Yeast Anticancer Drug Screen. Data for the bub3 strain (AID 167). The note with it: S. cerevisiae bub3 mutant strain, at 50.0 µM, stronger effect = higher value. The method, boiled down:
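Part of a panel of yeast mutants defective in DNA damage repair or cell cycle regulation. Each strain is grown with compound, and inhibition is calculated relative to solvent-treated cultures.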

The nature of test [6]: NCI Yeast Anticancer Drug Screen. Data for the mlh1 rad18 strain (AID 175). Conditions: S. cerevisiae mlh1 rad18 strain growth inhibition; at 50.0 µM; stronger effect = higher value. An outline of the steps: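 In this whole-cell yeast screen, a strain with altered DNA damage repair is challenged with compound, and its growth is measured against matched vehicle-treated controls.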

Several values for one entry are separate records, joined by “and”; a condition that tells them apart may be missing. Equal entries are not always repeated. The panel holds about 79,000 compounds, 15% with a hit somewhere; the sample as a whole holds those more often. A number with no mark means an inactive call. Activity calls are given as the source filed them. No stated cut-off is given here; in the data, active means growth inhibition above about 70%; inactive means the rest.

Regarding `Oc1cccc2cccnc12.[Cr]`, the growth inhibition is 6% in test [1]; -0.65% in test [2]; -7.65% in test [3]; -7% in test [4]; -16.9% in test [5]; -9.65% in test [6].

For `CC1(C)C(=O)C=CC2(C)C3CCC4(C)C(O)CCC4(C)C3CCC12` (configuration not stated), the growth inhibition in test [1] is 9.6%; in test [2], -10.2%; in test [3] it was 7.2%; in test [4], -30.1%; in test [5], 13.8%; in test [6], 20.1%.

For the compound `CC1(C)N=C(N)N=C(N)N1c1ccc(Cl)c(CCCCc2ccc(S(=O)(=O)F)cc2)c1`, the growth inhibition in test [1] is 99.8% (active); in test [2], 99.8% (active); in test [3], 99.2% (active); in test [4], 99.4% (active); in test [5], 99.6% (active); in test [6], 99.8% (active).

Take `COc1ccc(Cc2nccc3cc(OC)c(OC)cc23)cc1OC`: the growth inhibition in test [1] was -4.15% and -16.3%; in test [2], -19.4% and -28%; in test [3] it was -6.9% and 11.4%; in test [4], -2.9% and -11.6%; in test [5] it was -11.7% and -7.9%; in test [6] it was -21.1% and -29.4%.

Take `COc1ccc([Se]c2ccc(OC)cc2)cc1`: the growth inhibition in test [1] was 0%; in test [2] it was -15.5%; in test [3] it was -7.15%; in test [4] it was -13.6%; in test [5], 21.4%; in test [6], -4.55%.

On to `CC(C)OP(=O)(OC(C)C)C(C(F)(F)F)C(F)(F)F`, for which the growth inhibition is -3.65% in test [1]; 9.65% in test [2]; 19% in test [3]; 45.9% in test [4]; 10.6% in test [5]; -23.1% in test [6].

As to `COc1ccc(NC2=NCCO2)c2ccccc12`, the growth inhibition in test [1] is -11.9%; in test [2], -42.3%; in test [3], -31.1%; in test [4] it was -0.3%; in test [5], -13.4%; in test [6] it was -20.9%.

In the case of `c1ccc(N2CCNCC2)cc1` (tested in a mixture with another compound), the growth inhibition in test [1] is -18.1% and 5.8%; in test [2], 6.7% and -16.3%; in test [3] it was -26.1% and -5.8%; in test [4] it was -4% and -48.5%; in test [5], 10.2% and 10.3%; in test [6], -27.7% and -4.65%.

As for `CCOC(=O)C1C(=O)C(CN(CCCl)CCCl)C(=O)C(C(=O)OCC)C1c1cc(OC)c(OC)c(OC)c1` (configuration not stated), the growth inhibition is 17.9% in test [1]; -8.05% in test [2]; 16.6% in test [3]; -27.9% in test [4]; 0% in test [5]; 30.9% in test [6].

For the compound `CC(=O)OC1=CCC2(C)C(CCC3C4CCC(OC(C)=O)C4(C)CCC32)C1=O` (configuration not stated), the growth inhibition in test [1] was 87.5% (active); in test [2], 79.4% (active); in test [3], 87.5% (active); in test [4], 72.3% (active); in test [5] it was 73.5% (active); in test [6] it was 85.3% (active).

Consider `CC1(C)COP(=O)(c2ccccc2)N1` (configuration not stated), for which the growth inhibition was -14.1% in test [1]; -21.4% in test [2]; -7.4% in test [3]; -24.4% in test [4]; -1.5% in test [5]; -3.1% in test [6].

`Cc1cc(C(C)(C)c2cc(C)c(O)c(C)c2)cc(C)c1O`: the growth inhibition in test [1] is 12.6%; in test [2], -41.1%; in test [3], -6.9%; in test [4], 27.4%; in test [5], -17.6%; in test [6] it was -12.3%.

In the case of `ClCc1ccc2ccccc2n1`, the growth inhibition in test [1] is 19.1% and 11.7%; in test [2] it was -8.8% and -0.5%; in test [3], -3.8% and 8.5%; in test [4], 7.55% and 3.35%; in test [5], -17.6% and -7.65%; in test [6], 9.75% and 4.55%.

For the compound `CN(C)c1ccc(C=Cc2ccc([N+](=O)[O-])cc2)cc1.[C-]#[O+].[C-]#[O+].[C-]#[O+].[Cr]`, the growth inhibition in test [1] is -16.1%; in test [2], -5.1%; in test [3], -11.6%; in test [4], 24.8%; in test [5] it was -7.35%; in test [6] it was -10.1%.

`C[CH2][Sn]([CH2]C)([CH2]C(=O)OC)[CH2]C(=O)OC`: the growth inhibition was 3.15% in test [1]; 14.7% in test [2]; 15.5% in test [3]; 11.7% in test [4]; 14.4% in test [5]; -9.9% in test [6].

For `CC(O)C[As](=O)(O)c1ccccc1Cl` (configuration not stated), the growth inhibition was 2.85% in test [1]; 25.5% in test [2]; -17.3% in test [3]; -2.55% in test [4]; 14.4% in test [5]; -16.6% in test [6].

Regarding `CCCCN(CCCC)CC(=O)c1ccc(Br)cc1`, the growth inhibition in test [1] is 7.05%; in test [2], 2.5%; in test [3], 20.2%; in test [4] it was -24.4%; in test [5] it was 18%; in test [6] it was 27.6%.

As to `CP1(=S)CC[C@H]2C3=C(CC[C@@H]21)CC(=O)CC3` (some centres not stated), the growth inhibition was 14.4% in test [1]; 14.6% in test [2]; 11.3% in test [3]; 52.9% in test [4]; 2.9% in test [5]; 16.9% in test [6].

`Cc1cccc(C)c1OCC1=NCCN1`: the growth inhibition in test [1] is 4.75%; in test [2] it was 14.3%; in test [3] it was 0.1%; in test [4], -55.6%; in test [5], 5.5%; in test [6], -13.1%.

Take `CC(C)(C)c1cc(O)ccc1O`: the growth inhibition was 22.5% in test [1]; -1.55% in test [2]; -29.1% in test [3]; -0.25% in test [4]; -25.7% in test [5]; 24.5% in test [6].

Consider `CC(C)CC(NC=O)C(=O)NC(Cc1ccccc1)NC(=O)CNC(=O)C(C)NC(=O)C(N)Cc1ccc(O)cc1` (configuration not stated), for which the growth inhibition in test [1] is -17.3%; in test [2] it was -9.9%; in test [3] it was -0.9%; in test [4], 15.4%; in test [5] it was -5.15%; in test [6], -6.45%.

Turning to `CCN(CCCl)CCCCCNc1c2ccccc2nc2ccc(OC)cc12`, the growth inhibition in test [1] is 84.5% (active); in test [2] it was 84.5% (active); in test [3], 83% (active); in test [4] it was 84.3% (active); in test [5], 78.8% (active); in test [6], 76% (active).

With `CCCCCOP(=O)(OCCCCC)C(=O)Nc1ccc([N+](=O)[O-])cc1`, the growth inhibition in test [1] is -12.9%; in test [2] it was 4.85%; in test [3], -5.25%; in test [4], -3.2%; in test [5] it was -1.8%; in test [6], 10.9%.

With `CCCP(=S)(CCC)P(=S)(CCC)CCC`, the growth inhibition in test [1] was 5.4%; in test [2] it was 19.4%; in test [3], 20.9%; in test [4] it was -2.75%; in test [5], 18%; in test [6], 20.9%.

Take `O=[N+]([O-])c1ccc(NC(c2ccccc2)P(=O)(Oc2ccccc2)Oc2ccccc2)cc1` (configuration not stated): the growth inhibition was -1.75% in test [1]; -6.4% in test [2]; -43.1% in test [3]; -6% in test [4]; -2.05% in test [5]; 3.65% in test [6].

On to `c1ccc(CCN2CCOCC2)nc1`, for which the growth inhibition in test [1] was 17.3%; in test [2], 1.6%; in test [3], -8.95%; in test [4], 52%; in test [5], 4.55%; in test [6], 3.85%.

Take `O=P1(N(CCCl)CCCl)OC(c2ccccc2)=CCN1c1ccccc1` (configuration not stated): the growth inhibition in test [1] was 0.6%; in test [2], 20.1%; in test [3] it was 57.2%; in test [4], 32.4%; in test [5], 50%; in test [6], 34.6%.

Take `NCCc1cc2c3c(c1)CCCN3CCC2`: the growth inhibition in test [1] was 96.5% (active); in test [2] it was 96.5% (active); in test [3], 94.5% (active); in test [4], 88.7% (active); in test [5], 94.9% (active); in test [6] it was 98.2% (active).

Take `COc1ccc2nc3ccccc3nc2c1` (tested in a mixture with another compound): the growth inhibition in test [1] is 30.2%; in test [2], 35.2%; in test [3], 27.2%; in test [4] it was 19.6%; in test [5], 24.1%; in test [6], 30.8%.

In the case of `ClCCN(CCCl)c1ccc(-c2csc(Cc3ccccc3)n2)cc1`, the growth inhibition in test [1] is -2%; in test [2], -7.35%; in test [3], -2.7%; in test [4] it was -20%; in test [5], -4.3%; in test [6], -19.9%.

Take `C=CCCOC(=O)CO[N+](=O)[O-]`: the growth inhibition in test [1] was 6.8%; in test [2], -0.7%; in test [3], 5.35%; in test [4], 8.8%; in test [5] it was -4.25%; in test [6], 4.1%.

As to `COC(=O)C(Cl)CCl` (configuration not stated), the growth inhibition in test [1] is 2.45% and 39.4%; in test [2] it was 15.3% and 6.15%; in test [3], -9.05% and 16%; in test [4], -23.2% and -34.7%; in test [5], -2.3% and 15.8%; in test [6], -20.8% and 25.7%.

On to `CC(C)CCC(=O)O[C@H]1CC[C@@]2(C)C(=CC[C@@H]3[C@@H]2CC[C@]2(C)C(=O)CC[C@@H]32)C1`, for which the growth inhibition is 26.2% in test [1]; 8.4% in test [2]; 11.4% in test [3]; 17.1% in test [4]; 1.95% in test [5]; 23.3% in test [6].

With `COc1cc2c(cc1O)N=C[C@@H]1CCC(O)N1C2=O` (mixture of isomers), the growth inhibition was 19.6% in test [1]; 16.3% in test [2]; 19.2% in test [3]; 58.8% in test [4]; -2.2% in test [5]; 3.9% in test [6].

`O=C(O)C(F)(F)C(F)(Cl)C(F)(F)C(F)(Cl)C(F)(F)C(F)(Cl)C(F)(F)Cl` (configuration not stated) (tested in a mixture with another compound): the growth inhibition was 8.45% and 43.4% in test [1]; 28.8% and 18.4% in test [2]; 37.4% and 41.1% in test [3]; 9.7% and 27.6% in test [4]; -2.15% and -2% in test [5]; 35.5% and 30.5% in test [6].

As for `CCC1CN2CCc3cc(OC)c(OC)cc3C2CC1CC1c2cc(OC)c(OC)cc2CCN1C(=O)C(N)Cc1ccccc1` (configuration not stated), the growth inhibition was -8.25% in test [1]; -0.5% in test [2]; -2.3% in test [3]; -3.05% in test [4]; -5.05% in test [5]; 8.5% in test [6].

`Fc1ccc(C2(N3CCC4(CC3)OCCO4)CCCCC2)cc1`: the growth inhibition in test [1] was -8.05%; in test [2] it was 9%; in test [3], 14.1%; in test [4] it was -15.5%; in test [5], 0.1%; in test [6], 5.6%.

Values taken from PubChem BioAssay (NCI).
